The panel holds about 83,000 compounds, 20% with a hit somewhere; the sample as a whole holds those more often.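 Interpretation: 100, growth as untreated; towards 0, rising growth inhibition; 0, no net growth; 0 to -100, cell death. Compounds scoring below 10 were considered active.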 Active and inactive are the calls of the source.
Test system: NCI-H23 lung
Experiment: NCI-60 one-dose screen, 48 h (100 = growth as untreated, 0 = no growth, -100 = all killed)
Settings: 10 µM unless noted

Row | Compound | growth
1 | CN(C)CCNc1nc2ccccc2c2c(=O)c3ccccc3sc12 | 31.8% (inactive)
2 | Nc1nc2ccc(CNc3ccc(C(=O)NC(CC(=O)O)C(=O)O)cc3)cc2c(=O)[nH]1 (centres undefined) | 31.7% (inactive)
3 | CC12CCC3C(CCC4CC(O)CCC43C)C1C/C(=C/O)C(=O)O2 (centres undefined) | 98.7% (inactive)
4 | COc1cc(/C=C/C(=O)c2ccc(Oc3ncnc4ccccc34)cc2)cc(OC)c1OC | 80.3% (inactive)
5 | Nc1n[nH]c2cccc(C#Cc3cccc(NC(=O)c4cccc(C(F)(F)F)c4)c3)c12 | 39.5% (inactive)
6 | COc1ccc(-c2nn(-c3ccc(NC(=O)c4ccc(Cl)c(C(F)(F)F)c4)cc3)cc2-c2ccncc2)cc1Cl | 30.2% (inactive)
7 | CCCN1C(=O)CSC1=Nc1ccc2cc3ccc(N=C4SCC(=O)N4CCC)cc3nc2c1 | 35.8% (inactive)
8 | CCOC(=O)C1=C(N)Oc2cc(OC)ccc2C1c1ccc(F)c(F)c1 (centres undefined) | 45.1% (inactive)
9 | CC(C(C(=O)N1CCCCC1)N1CCCCC1)N1CCCCC1 (centres undefined) | 107% (inactive)
10 | COc1ccc2c(-c3ccc(F)cc3)c(C#N)c(=NC(C)=O)oc2c1 | 53.8% (inactive)
11 | COc1ccc(-c2nnc(SCC(=O)Nc3ccc(C(=O)/C=C/c4ccc(Cl)cc4)cc3)o2)cc1OC | 79% (inactive)
12 | COc1cccc(/C=N/C(=S)NC2(C)C3CCC(C3)C2(C)C)c1O (centres undefined) | 94.7% (inactive)
13 | CC1(C)N=C(N)N=C(N)N1c1ccc(OCC(=O)Nc2ccccc2)c(Cl)c1 | 24% (inactive)
14 | FC(F)(F)c1cn(CCN2CCOCC2)c2ncnc(Cl)c12 | 66.1% (inactive)
15 | COc1ccc(-c2nn(-c3ccc(NC(=O)Nc4cc(C(F)(F)F)cc(C(F)(F)F)c4)cc3)cc2-c2ccncc2)cc1Cl | 8.51% (active)
16 | O=C(CNc1cccnc1)Nc1ccc(C(=O)/C=C/c2ccc(Cl)cc2)cc1 | 91.7% (inactive)
17 | CCc1ccc(C2=C/C(=C/c3ccc(Cl)cc3)C(=O)N2CCc2ccc(S(N)(=O)=O)cc2)cc1 | 34.4% (inactive)
18 | O=C(Nc1ccc(-n2ccc3c(NC(=O)c4ccccc4)nccc32)cc1)c1cccc(C(F)(F)F)c1 | 50% (inactive)
19 | O=S(=O)(CCN1CCOCC1)Nc1cc(-c2ccc3ncnc(Nc4ccc(F)c(Cl)c4)c3c2)cnc1Cl | 28% (inactive)
20 | CCC1S/C(=N\N=C(/C)c2cc3ccccc3o2)N(c2ccccc2)C1=O (centres undefined) | 93.6% (inactive)

Row | Compound | growth
21 | COc1cccc(-c2nc3sccn3c2-c2ccnc(NCCNC(=O)c3ccccc3)n2)c1 | 87.3% (inactive)
22 | NC(N)=N/N=C/c1ccc([N+](=O)[O-])cc1 | 91.4% (inactive)
23 | C#C[C@@]1(O)[C@@H](CO)O[C@@H](n2cc(Br)c3c(Cl)ccnc32)[C@@H]1O | 31.9% (inactive)
24 | CCOC(=O)C(C)(CSSCC(C)(NC(=O)c1ccc2ccccc2c1)C(=O)OCC)NC(=O)c1ccc2ccccc2c1 (centres undefined) | 98.3% (inactive)
25 | O=C(C[n+]1cccc(Br)c1)c1ccc2c(c1)CCCC2 | 92% (inactive)
26 | CCC(C)Nc1ccc(N)cc1 (centres undefined) | 5.04% (active)
27 | Cc1cn(-c2nc3c(c(NCc4ccccc4)n2)COCC3)c2cccc(C(N)=O)c12 | 58.8% [0.5 µM] (inactive)
28 | Nc1ncnc2c1ccn2-c1cccc(NC(=O)c2cccc(C(F)(F)F)c2)c1 | 90.6% (inactive)
29 | COc1ccc(-c2nnc(SCC(=O)Nc3ccc(C(=O)/C=C/c4ccccc4)cc3)o2)cc1OC | 88% (inactive)
30 | CCCCCCCCCCCCCCCCCCNCc1ccc(Cl)cc1 | -65.4% (active)
31 | Clc1ccc2c(c1)nnn1c3ncccc3c(Br)c21 | 81.1% (inactive)
32 | CCCOC(=O)c1ccc([N+](=O)[O-])o1 | 108% (inactive)
33 | [2H]c1nc(Nc2ncc(F)c(-c3cc(F)c4nc(C)n(C(C)C)c4c3)n2)c([2H])c([2H])c1CN1CCN(CC)CC1 | 48.7% (inactive)
34 | COc1ccccc1N1CCN(CC(O)COc2c(Br)c(Br)c(Br)c3c2OC(C)(C)C3)CC1 (centres undefined) | 48.8% (inactive)
35 | CCOC(=O)c1noc2c1CCc1cn(Cc3cc(OC)cc(OC)c3)cc1-2 | 97.6% (inactive)
36 | O=C1c2ccccc2C(=O)c2c(NCCN=Cc3c(O)ccc4ccccc34)cccc21 | 92.9% (inactive)
37 | Cc1[nH]n(C(=O)c2ccncc2)c(=O)c1N=Nc1ccc(S(=O)(=O)Nc2ccncn2)cc1 | 100% (inactive)
38 | O=C(Nc1ccc(Cl)c(Cl)c1)Nc1ccc(Cl)c([N+](=O)[O-])c1 | -14.4% (active)
39 | COc1ccc(-c2cnc(-c3ccc(F)cc3)[nH]2)cc1 | 88.2% (inactive)

Reference: PubChem BioAssay (NCI)
